Values joined by “and” are separate entries in the source; they are usually repeats but may differ in a detail not shown here. Equal values may be shown once. Among all 5,500 compounds or so, about 2,000 (36%) were called active. Another 18% or so got no clear call; they are omitted. Cut-off read from the data, not from the text of the source: active = normalized growth mostly below about 0.91 (no sharp cut-off); inconclusive = no clear call, values can overlap the other calls; inactive = mostly above about 0.92. This is one part of the list.
Experiment: chemical genetic growth profiling, strain panel (AID 1159580);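 note: tested at 20 µM; growth read once vehicle control cultures reached saturation at 30 °C; 1 = growth at the plate median or of vehicle wells; lower values mean less growth of the strain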
Conditions: S. cerevisiae deletion strains, growth OD

Measured: normalized growth

CN1CCN(CCC=C2c3ccccc3Sc3ccc(S(=O)(=O)N(C)C)cc32)CC1
inactive: locus YAL013W, strain DEP1, stronger effect = lower value 1.01 | locus YAL021C, strain ccr4, stronger effect = lower value 0.987 | locus YAL030W, strain snc1, stronger effect = lower value 0.991 | locus YBL061C, strain skt5, stronger effect = lower value 0.973 | locus YBR009C, strain hhf1, stronger effect = lower value 0.931 | locus YBR021W, strain FUR4, stronger effect = lower value 0.978 | locus YBR023C, strain chs3, stronger effect = lower value 0.919 | locus YBR171W, strain sec66, stronger effect = lower value 1.01 | locus YBR229C, strain ROT2, stronger effect = lower value 1.01 | locus YBR231C, strain swc5, stronger effect = lower value 0.945 | locus YBR279W, strain paf1, stronger effect = lower value 0.964 | locus YCL011C, strain gbp2, stronger effect = lower value 1.01 | locus YCL016C, strain dcc1, stronger effect = lower value 0.971 | locus YCL029C, strain bik1, stronger effect = lower value 0.978 | locus YCL061C, strain MRC1, stronger effect = lower value 0.953 | locus YCL069W, strain vba3, stronger effect = lower value 0.971 | locus YCR088W, strain abp1, stronger effect = lower value 1.01 | locus YDL005C, strain med2, stronger effect = lower value 0.996 | locus YDL035C, strain GPR1, stronger effect = lower value 1 | locus YDL040C, strain nat1, stronger effect = lower value 0.993 | locus YDL074C, strain BRE1, stronger effect = lower value 0.989 | locus YDL101C, strain DUN1, stronger effect = lower value 1 | locus YDL134C, strain PPH21, stronger effect = lower value 1 | locus YDL185W, strain tfp1, stronger effect = lower value 0.989 | locus YDL192W, strain arf1, stronger effect = lower value 0.991 | locus YDR001C, strain nth1, stronger effect = lower value 1.01 | locus YDR069C, strain doa4, stronger effect = lower value 1 | locus YDR101C, strain arx1, stronger effect = lower value 0.95 | locus YDR150W, strain NUM1, stronger effect = lower value 1.02 | locus YDR159W, strain sac3, stronger effect = lower value 0.936 | locus YDR162C, strain NBP2, stronger effect = lower value 1 | locus YDR195W, strain ref2 1.1 | locus YDR297W, strain sur2, stronger effect = lower value 0.975 | locus YDR334W, strain swr1, stronger effect = lower value 1.01 | locus YDR335W, strain msn5, stronger effect = lower value 0.953 | locus YDR502C, strain sam2, stronger effect = lower value 0.931 | locus YEL003W, strain gim4, stronger effect = lower value 1.01 | locus YEL037C, strain rad23, stronger effect = lower value 1 | locus YEL061C, strain CIN8 (second series), stronger effect = lower value 0.998 | locus YEL061C, strain CIN8, stronger effect = lower value 1.02 | locus YER015W, strain faa2, stronger effect = lower value 0.985 | locus YER016W, strain bim1, stronger effect = lower value 0.992 | locus YER110C, stronger effect = lower value 0.977 | locus YER111C, strain swi4, stronger effect = lower value 0.988 | locus YER155C, strain BEM2, stronger effect = lower value 0.999 | locus YER167W, strain BCK2, stronger effect = lower value 1 | locus YFR010W, strain ubp6, stronger effect = lower value 0.965 | locus YGL078C, strain dbp3, stronger effect = lower value 0.996 | locus YGL086W, strain mad1, stronger effect = lower value 0.946 | locus YGL167C, strain pmr1, stronger effect = lower value 1.01 | locus YGL173C, strain kem1, stronger effect = lower value 0.969 | locus YGL227W, strain vid30, stronger effect = lower value 1.02 | locus YGL240W, strain doc1, stronger effect = lower value 0.921 | locus YGL248W, strain PDE1, stronger effect = lower value 1 | locus YGR135W, strain pre9, stronger effect = lower value 0.904 | locus YHR013C, strain ard1, stronger effect = lower value 0.944 | locus YHR027C, strain rpn1, stronger effect = lower value 0.99 | locus YHR030C, strain SLT2, stronger effect = lower value 1.01 and 0.981 | locus YHR079C, strain IRE1 (second series), stronger effect = lower value 0.933 | locus YHR079C, strain IRE1, stronger effect = lower value 0.98 | locus YHR094C, strain hxt1, stronger effect = lower value 0.972 | locus YHR129C, strain ARP1, stronger effect = lower value 1.01 | locus YHR200W, strain rpn10, stronger effect = lower value 0.96 | locus YIL066C, strain RNR3, stronger effect = lower value 1.01 | locus YIL073C, strain SPO22, stronger effect = lower value 1.02 | locus YIL125W, strain kgd1, stronger effect = lower value 0.997 | locus YIR030C, strain dcg1, stronger effect = lower value 0.98 | locus YJL092W, strain hpr5, stronger effect = lower value 0.977 | locus YJL095W, strain BCK1 (second series), stronger effect = lower value 0.973 | locus YJL095W, strain BCK1, stronger effect = lower value 0.992 and 0.978 | locus YJL115W, strain asf1, stronger effect = lower value 1 | locus YJL129C, strain trk1, stronger effect = lower value 1.03 | locus YJL134W, strain LCB3, stronger effect = lower value 1.01 | locus YJL154C, strain vps35, stronger effect = lower value 1.01 | locus YJL164C, strain tpk1, stronger effect = lower value 0.972 | locus YJL166W, strain qcr8, stronger effect = lower value 0.979 | locus YJL168C, strain set2, stronger effect = lower value 0.971 | locus YJL187C, strain SWE1 (second series), stronger effect = lower value 1.01 | locus YJL187C, strain SWE1, stronger effect = lower value 0.994
active: locus YAL026C, strain drs2, stronger effect = lower value 0.767 | locus YDR137W, strain rgp1, stronger effect = lower value 1.23 [resistant] | locus YDR318W, strain mcm21, stronger effect = lower value 0.911 | locus YDR388W, stronger effect = lower value 0.922 | locus YDR392W, strain spt3, stronger effect = lower value 0.456 | locus YER155C, strain BEM2 (second series), stronger effect = lower value 0.681 | locus YGL253W, strain hxk2, stronger effect = lower value 0.889 | locus YGR252W, strain gcn5, stronger effect = lower value 0.711 | locus YHR142W, strain chs7, stronger effect = lower value 0.86
